Among all 24,000 compounds or so, about 180 (0.75%) were called active. What follows is part of a selection rich in actives, with near analogues and random picks from the rest. Unmarked numbers belong to inactive results. Cut-off read from the data, not from the text of the source: active = inhibition above about 30%; inconclusive = no clear call, values can overlap the other calls; inactive = below that.
molecular target: fMet-Leu-Phe receptor (Homo sapiens) (UniProt P21462); assay: human FPR ligands by binding competition, primary screen, cell-based, FPRL1 counter-screen, flow cytometry (AID 440); conditions: FPR-expressing cells, fluorescent ligand binding, active compounds read high, concentration not given here;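 note: 0% = buffer wells and 100% = receptor blocker peptide wells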
Sequence (P21462 whole entry, looked up): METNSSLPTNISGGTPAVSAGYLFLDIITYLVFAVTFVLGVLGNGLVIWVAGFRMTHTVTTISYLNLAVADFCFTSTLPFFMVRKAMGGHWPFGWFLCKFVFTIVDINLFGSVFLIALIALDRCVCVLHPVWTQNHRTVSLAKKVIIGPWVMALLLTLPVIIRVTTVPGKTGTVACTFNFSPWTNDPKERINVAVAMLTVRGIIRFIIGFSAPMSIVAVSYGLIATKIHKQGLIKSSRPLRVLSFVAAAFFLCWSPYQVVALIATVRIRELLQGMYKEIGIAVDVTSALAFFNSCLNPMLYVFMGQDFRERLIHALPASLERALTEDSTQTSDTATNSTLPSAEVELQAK

| Compound | inhibition |
| --- | --- |
| Cc1cc(C)c(C#N)c(SCc2[nH]nc3c2C(c2ccccc2)C(C#N)=C(N)O3)n1 (stereo unspecified) | -6.4% |
| COc1cc(C2C(C(=O)c3ccc(C)o3)=C(O)C(=O)N2Cc2cccnc2)ccc1O (stereo unspecified) | 40.6% (active) |
| CCOc1ccc(CCNC(=O)C2CCN(c3ccc(N4CCOCC4)nn3)CC2)cc1OCC | -8.8% |
| O=C(COC(=O)c1ccccc1C(=O)c1ccccc1)c1ccco1 | -1% |
| CCOC(=O)c1ccn(-c2nc(-c3ccco3)cc(C(F)(F)F)n2)n1 | 5.4% |
| COc1cccc(N2C(=O)CC(N3CCN(S(=O)(=O)c4ccccc4)CC3)C2=O)c1 (stereo unspecified) | -0.8% |
| COc1cc(C2C(C#N)=C(C)NC3=C2C(=O)CC(C)(C)C3)ccc1O (stereo unspecified) | 4.9% |
| CN(C)S(=O)(=O)c1ccc(Oc2ccc(S(=O)(=O)N(C)C)cc2)cc1 | -1.8% |
| S=C1SCN(CCN2CCOCC2)CN1Cc1ccccc1 | -1.1% |
| CCOC(=O)C1(C(F)(F)F)N=C(N(C)C)OC(N(C)C)=N1 | -1.4% |
| COc1ccc(/C(O)=C2/C(=O)C(=O)N(CC3CCCO3)C2c2ccc(OC)c(OC)c2)cc1 (stereo unspecified) | 0.3% |
| CCC(C)(NC(=O)c1ccccn1)C(=O)NC1CCCCC1 (stereo unspecified) | 6.6% |
| OCc1n[nH]c(CO)n1 | 1.3% |
| CCN(CC)S(=O)(=O)N1CCC(C(=O)NC(C)CCc2ccccc2)CC1 (stereo unspecified) | -9.4% |
| N#CCCN1CCN(S(=O)(=O)c2ccc(S(=O)(=O)N3CCCC3)cc2)CC1 | -3.3% |
| Cc1cc(C)cc(N(CC(=O)NCC2CCCO2)S(=O)(=O)c2c(C)noc2C)c1 (stereo unspecified) | 3.2% |
| CC1Cc2cc(/C(O)=C3\C(=O)C(=O)N(CCN4CCOCC4)C3c3ccccc3F)ccc2O1 (stereo unspecified) | 18.6% |
| COc1cc(C2C(C(=O)Nc3ccc(F)cc3)=C(C)Nc3nc(CCCO)nn32)cc(OC)c1OC (stereo unspecified) | -4.8% |
| COc1ccc(-c2nc(CS(=O)CC(=O)NCc3cccnc3)c(C)o2)cc1OC (stereo unspecified) | 7.2% |
| CCCOc1ccc(/C(O)=C2/C(=O)C(=O)N(CCN(C)C)C2c2ccc(OC)c(OC)c2)cc1 (stereo unspecified) | -5% |
| COc1cc(C2C(C(=O)Nc3ccccc3OC)=C(C)Nc3ncnn32)ccc1O (stereo unspecified) | -6.4% |
| Cc1cccn2c(=O)c3cc(C(=O)NCc4ccccn4)n(C)c3nc12 | -5.1% |
| Cc1nc(C)c(C(=O)Nc2ccc(C)c(F)c2)o1 | -4.6% |
| O=C(Nc1nccs1)C1CCCN1S(=O)(=O)c1cccc2cccnc12 (stereo unspecified) | -4.6% |

| Compound | inhibition |
| --- | --- |
| COc1ccccc1CNC(=O)CCn1c(=O)sc2ccccc21 | 1.8% |
| COc1ccc(CCNC(=O)C2CCN(c3nn4c(=O)cc(C)nc4s3)CC2)cc1OC | -2.7% |
| CCC1Oc2ccc(Cl)cc2N(CC(=O)O)C1=O (stereo unspecified) | 4.3% |
| O=C(CCSCCc1ccccn1)Nc1nccs1 | 2.6% |
| COc1ccccc1N1CCN(C(=O)c2c(-c3c(Cl)cccc3Cl)noc2C)CC1 | 6.9% |
| Fc1ccc2nc(Nc3nc4c(s3)CCCC4)sc2c1 | -14.3% |
| O=C(CN1C(=O)COc2ccccc21)Nc1ccc(F)cc1 | 4.3% |
| Cc1ccc(C2CC(=O)NC(SCC(=O)OCc3ccccc3)=C2C#N)o1 (stereo unspecified) | 0.1% |
| CC1(C)C(=O)Nc2ccccc2N1C(=O)COC(=O)Cn1cnc2ccccc2c1=O | -1.5% |
| Cc1cc(Nc2ccc(Br)cc2F)n2ncnc2n1 | -4.7% |
| O=C(Nc1ccn(Cc2ccc(F)cc2)n1)c1ccncc1 | -7.7% |
| COc1ccc(CN2C(=O)CN=C2Nc2ccc(C)cc2C)cc1 | 6.5% |
| CCOC(=O)CSc1nc2c(c(=O)n(C)c(=O)n2C)n1Cc1ccccc1F | 4.7% |
| Cc1onc(-c2ccccc2Cl)c1C(=O)NCCn1ccc2ccccc21 | 5.6% |
| COc1ccc(C(=O)NC(=O)CSc2nnc(-c3ccco3)n2-c2ccccc2)cc1 | -1.4% |
| C=CCn1c(SCC(=O)NC23CC4CC(CC(C4)C2)C3)nc(O)cc1=O | 3.3% |
| CC1CCN(c2oc(-c3ccccc3F)nc2C#N)CC1 | -10.3% |
| CCOC(=O)c1nnn(-c2nc(OC)nc(N(C)C)n2)c1-c1ccccc1 | -0.2% |
| CCOC(=O)N1CCN(C(=O)C2CC(c3ccc(F)cc3)=NO2)CC1 (stereo unspecified) | 9.4% |
| CCOC(=O)CN1CC23C=CC(O2)C(C(=O)Nc2ccc(F)cc2)C3C1=O (stereo unspecified) | -4.5% |
| CCOC(=O)c1[nH]c2c(c1C)C(=O)CC(c1ccc(N(C)C)cc1)C2 (stereo unspecified) | 9% |
| O=C(O)C1CCCCC1C(=O)Nc1ccc(Cl)cc1 (stereo unspecified) | -10.1% |
| CCCCc1nc2c(=O)[nH]c3ccccc3c2o1 | -2.1% |
| COc1ccc2c(CC(=O)Nc3nnc(C4CC4)s3)coc2c1 | -3.4% |

| Compound | inhibition |
| --- | --- |
| CCCn1nnc2sc3c(c2c1=O)CCC(C)C3 (stereo unspecified) | 0.2% |
| CCOc1ccc2c(=O)c(-c3ccc4c(c3)OCCCO4)c(C)oc2c1 | -4.1% |
| Cc1cc(Nc2cccc(F)c2)n2ncnc2n1 | -3.6% |
| Cc1nn(C)c(C)c1S(=O)(=O)N1CCc2ccccc21 | 8.9% |
| CCOc1ccc(N(CC(=O)NCc2ccc(OC)cc2)S(=O)(=O)c2c(C)noc2C)cc1 | -3.8% |
| O=C(NCc1ccco1)C1CCCN(S(=O)(=O)c2cccc3nonc23)C1 (stereo unspecified) | -5.3% |
| Cn1c(C(=O)N2CCC(C(N)=O)CC2)cc2c(=O)n(C)c3ccccc3c21 | -1% |
| CN(C)CCCNC(=O)c1ccc2[nH]c3ccccc3c2c1 | 3.7% |
| CCCC(=O)C1=C(N(C)c2ccccc2)CC(C)(C)C(C(=O)OC)C1=O (stereo unspecified) | 1.9% |
| CCOC(=O)c1ccc(-n2c(C)nc3c(cnn3-c3ccccc3C)c2=O)cc1 | -9.5% |
| O=C1CCC(Cc2ccccc2)N1 (stereo unspecified) | 1.5% |
| CCOc1cccc(/C(O)=C2/C(=O)C(=O)N(CCOC)C2c2ccncc2)c1 (stereo unspecified) | 4.6% |
| COc1cccc(Oc2ccc(N)cc2)c1 | -7.2% |
| CN1CCN(CCCNC(=O)c2cc3c(=O)oc4ccccc4c3s2)CC1 | -0.9% |
| CCOc1ccc(OCC)c(NC(=O)CN(C)S(=O)(=O)c2cccc3nsnc23)c1 | -0.8% |
| CCOc1ccc(CC(=O)Nc2ccc(S(=O)(=O)Nc3cc(C)on3)cc2)cc1OCC | -0.6% |
| Cc1c2cnn(-c3ccccc3)c(=O)c2c(C)n1CCCC(=O)N1CCN(C)CC1 | 1.2% |
| COC(=O)c1ccc(CSc2ccccc2C)o1 | 0.5% |
| Cc1cc(C)c(C#N)c(SCS(=O)c2ccc(C(C)(C)C)cc2)n1 (stereo unspecified) | -4.1% |
| Cc1cnc(C(=O)OCC(=O)Nc2ccc(Cl)cc2Cl)cn1 | -2.2% |
| O=C(CS(=O)(=O)c1cn(Cc2ccc(Cl)cc2)c2ccccc12)N1CCOCC1 | 15% |
| COc1ccc(CC(NC(C)=O)C(=O)NC2CCN(C(=O)Nc3ccc(C#N)cc3)CC2)cc1OC (stereo unspecified) | 13.5% |
| CCOC(=O)N1CCC(NC(=O)Cn2cc3c(n2)CCCCC3)CC1 | 0% |
| CCOc1cc2c(cc1OCC)C(C(=O)O)C(c1ccc(OC)c(O)c1)N(C)C2=O (stereo unspecified) | 12.3% |

| Compound | inhibition |
| --- | --- |
| O=C(C1CCN(S(=O)(=O)c2cccs2)CC1)N1CCCCCC1 | 2.5% |
| Cc1noc(C)c1S(=O)(=O)N(CC(=O)Nc1ccc2c(c1)OCCO2)c1ccc(C(C)C)cc1 | 0.9% |
| O=C(Cn1c(=O)n(Cc2ccco2)c(=O)c2ccccc21)NCC1CCCO1 (stereo unspecified) | 5.8% |
| COc1ccccc1Cn1c(=S)[nH]c2cc(C(=O)N3CCN(C)CC3)ccc2c1=O | -4% |
| CN1CCCC(OC(=O)COc2ccc(Br)cc2)C1 (stereo unspecified) | -3% |
| O=C(CCN1C(=O)c2ccccc2C1=O)NCCN1CCOCC1 | -4.5% |
| CC1=C(C)CC2C(=O)N(c3cccc4ccccc34)C(=O)C2C1 (stereo unspecified) | -2.3% |
| COc1ccccc1C(=O)N1CCN=C1SCc1cccnc1 | 0.1% |
| COc1ccc(C2CC(c3ccc(Cl)cc3Cl)Nc3nc(N)nn32)cc1OC (stereo unspecified) | 6.7% |
| O=C(CN1CCN(c2ncc(C(F)(F)F)cc2Cl)CC1)Nc1ccc2c(c1)OCO2 | -4.3% |
| O=C(CSc1nnc(Cn2cnc3ccccc32)o1)c1ccccc1 | 1.9% |
| CCOc1ccc(N(CC(=O)OC)S(=O)(=O)c2c(C)noc2C)cc1 | -18.8% |
| Cn1cccc1C1(C(F)(F)F)NCCNC1=O (stereo unspecified) | 1.7% |
| Cc1ccc(C)c(N(CC(=O)NCc2ccco2)C(=O)CCC(=O)Nc2ccccn2)c1 | 19% |
| CCOC(=O)Cn1c(CN(Cc2ccccc2)Cc2ccccc2)nc2c1c(=O)[nH]c(=O)n2C | -0.1% |
| O=C(Nc1c2c(nn1-c1ccc(F)cc1)CS(=O)C2)C12CC3CC(CC(C3)C1)C2 (stereo unspecified) | -5.4% |
| Cc1ccc(NC(=O)CN(C)S(=O)(=O)c2cnc[nH]2)cc1C | -11.5% |
| O=C(NCCc1ccc(Cl)cc1)C1CC(=O)N(C2CCCCC2)C1 (stereo unspecified) | -0.9% |
| COC(=O)CNS(=O)(=O)c1ccc(Cc2ccc(S(=O)(=O)NCC(=O)OC)cc2)cc1 | -3.3% |
| Cn1c(=O)cc(OCCCC(=O)N2CCN(c3ccccn3)CC2)c2ccccc21 | -0.8% |
| CCC(=O)N1CCN=C1SCc1ccc(F)cc1 | 0% |
| Nc1nonc1-c1noc(-c2ccc(Br)o2)n1 | -6.7% |
| CCOC(=O)Cn1c(N)c(C(=O)OC)sc1=S | 1.5% |
| COc1cc(C2C(C(=O)c3sc(C)nc3C)=C(O)C(=O)N2CCN(C)C)cc(OC)c1OC (stereo unspecified) | 3.4% |

From PubChem BioAssay AID440 (NMMLSC, 2006)
